Laboratory results reported in PMC12136788.
Changes are numbered by the printed parent chain. Whole data set: some 24,000 sequences, median “enrichment r” near 0.99, cut for the highest 2% near 3.7. This excerpt belongs to a sample that is enriched for the highest values.

T1: UNK ZnF1-3 (human, UniProt Q9C0B0 31-174)
T1 sequence: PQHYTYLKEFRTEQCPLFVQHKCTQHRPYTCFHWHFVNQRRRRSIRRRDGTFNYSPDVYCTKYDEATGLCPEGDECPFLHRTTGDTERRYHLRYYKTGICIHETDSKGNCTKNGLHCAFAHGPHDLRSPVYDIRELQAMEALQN

B1: chr12:8945443:8945444:+_ENSMUSG00000020585_ENSMUST00000020909|mus_mus|motif|central (ssRNA)
RNA: GGGAGUUCUACAGUCCGACGAUCUGGAAACGUACAAAUGAGAAGCAUGCAACCAUCAUCUUCCACAGUCAAGUCAAACUGCGGUUUCUCUCUCUCUCCUGUUUCAUAGAGCUGGAAACUGCAGGUGUUAUACCCAACCUAUUCCAACAGAGGAUUGAGCAUCA
B2: 117863777_117864697_1263_CDS_ENSMUSG00000017715_ENSMUST00000132676|mouse|control|control (ssRNA)
RNA: GGGAGUUCUACAGUCCGACGAUCGCGGUCCUGGCGGUUGGUGAAGUAUGAGUCACUCAGGUUUGCACCACUCAGGAUGACGUUGUUGUCAAAGAGGUACACCUUGAUGUGCUGGAGGCCGAUGGUCUCAUUGAAGCGCUCAGGCAACAGAGGAUUGAGCAUCA
B3: chr10:77750680:77750681:-_ENSMUSG00000001211_ENSMUST00000139282|mus_hu|FALSE|FALSE (ssRNA)
RNA: GGGAGUUCUACAGUCCGACGAUCGCGGCGGUAGAGCUGCUUGCUGACCGGCCAGAGCGCCAGCGUGCACAGCUGGACGAAGUUGAUGACCAGACCACUCACCACGAAGACAAAGCCGACCAGCAGGUGCAGCACGAACUGGGUCAACAGAGGAUUGAGCAUCA
B4: chr6:41757443:41757444:+_ENSG00000214736_ENST00000398881|hu_mus|hu_hu_hu_mus_False|1_38 (ssRNA)
RNA: GGGAGUUCUACAGUCCGACGAUCGAACCGUGCAGAGGCAACAUCUCAGCCGACACUGGGGGAUGGGGGGGCAGUGGGGGGGGGUUCAGGCAAGGAGAAGAAAAGUGCUUCAGCUGCCACUCAGGUAGGAUCUUGUGGGGCACACAACAGAGGAUUGAGCAUCA
B5: chr6:41757443:41757444:+_ENSG00000214736_ENST00000398881|hu_mus|hu_hu_hu_mus_False|28_38 (ssRNA)
RNA: GGGAGUUCUACAGUCCGACGAUCGAACCGUGCAGAGGCAACAUCUCAGCCGACACUGGGGGAUGGGGGGGCAGUGGGGGGGGGUUCAGGCAAGGAGAAGAAAAGUGCCCAUCUGAACACUCAGGUAGGAUCUUGUGGUCACAGCAACAGAGGAUUGAGCAUCA
B6: 66332798_66333947_12362_CDS_ENSMUSG00000038664_ENSMUST00000042824|mouse|control|control (ssRNA)
RNA: GGGAGUUCUACAGUCCGACGAUCUUCACCACUUUCUGUCAAGGCCAUUGAGUGCCCAUCUGAGCCACAGGAAGUCACCAGCUGGGUCACCACAAAACCUUGUAGGGCUGAAAUCACAGUCAGCACAUGAAGGUCGUCUGAAUUCAACAGAGGAUUGAGCAUCA
B7: chr6:41757443:41757444:+_ENSG00000214736_ENST00000398881|hu_mus|hu_hu_hu_mus_False|58_58 (ssRNA)
RNA: GGGAGUUCUACAGUCCGACGAUCGAACCGUGCAGAGGCAACAUCUCAGCCGACACUGGGGGAUGGGGGGGCAGUGGGAAACUAGGCAGGCAAGGAGAGGGAGUCAACUUCAGCUGCCACUCAGGUAGGAUCUUGUGGUCACAGCAACAGAGGAUUGAGCAUCA
B8: chr6:41757443:41757444:+_ENSG00000214736_ENST00000398881|hu_mus|hu_hu_hu_mus_False|1_68 (ssRNA)
RNA: GGGAGUUCUACAGUCCGACGAUCGAACCGUGCAGAGGCAACAUCUCAGCCGACACUGGGGGAUGGGGGAACAAAAGGGGGGGGUUCAGGCAAGGAGAGGGAGUCAACUUCAGCUGCCACUCAGGUAGGAUCUUGUGGGGCACACAACAGAGGAUUGAGCAUCA
B9: chr6:41757443:41757444:+_ENSG00000214736_ENST00000398881|hu_mus|hu_hu_hu_mus_False|28_28 (ssRNA)
RNA: B5 RNA with A98G, A100G, A102G, A103U, G104C, U105A, G106A
B10: 53565353_53565853_12282_CDS_ENSG00000086758_ENST00000262854|human|control|control (ssRNA)
RNA: GGGAGUUCUACAGUCCGACGAUCCCCAUCAGCAAGGUGGGUCGUGGACUGCCGUAGGAUCUGGUUUAACACAGUGCGGUGAGUCUCUGCAAAGCGAAGGAACUUCUGUGUGUCAGGGGGCAGGCUUGAGGAGAUGUGCAUAGACAACAGAGGAUUGAGCAUCA
B11: chr10:127876205:127876206:+_ENSMUSG00000025373_ENSMUST00000096386|mus_mus|FALSE|FALSE (ssRNA)
RNA: GGGAGUUCUACAGUCCGACGAUCGGGGCCACCGAGGCAACACAGACACCCUCUUGAGGCAGUGCCGUUCUGGAUCAGCAGAGCCAGACAGCAGCUUCCUGCUGAGUGUACGAACACCAGUGCUCUCACGCCCACCCCUUCCUUCAACAGAGGAUUGAGCAUCA
B12: chr15:43699750:43699751:-_ENSG00000067369_ENST00000382044|hu_hu|motif|central (ssRNA)
RNA: GGGAGUUCUACAGUCCGACGAUCACACUUCAGCACCGAGGCUGGGCAUGAGGGGUCCGUCACCACCACAUCAAAUACCCCGGAAGCAAUAUCUUUGUUAUGGGCACUUGAAUGGUGCUGCUUCACAGAGGCUGCACCACCAGUCAACAGAGGAUUGAGCAUCA
B13: chr6:41757443:41757444:+_ENSG00000214736_ENST00000398881|hu_mus|hu_hu_hu_mus_False|18_28 (ssRNA)
RNA: GGGAGUUCUACAGUCCGACGAUCGAACCGUGCAGAGGCAACAUCUCAGCCGACACUGGGGGAUGGGGGGGCAGUGGGGGGGGGUUCAGGCAAGGAGAGGGAGUCAACCCAUCUGAAUCAAACUUCAGGAUCUUGUGGUCACAGCAACAGAGGAUUGAGCAUCA
B14: chr7:133639990:133639991:-_ENSMUSG00000032637_ENSMUST00000167759|mus_hu|FALSE|FALSE (ssRNA)
RNA: GGGAGUUCUACAGUCCGACGAUCGGUAGAGAGUUCUUUUACAUCUGUGGGGGCCAGGGAGAUCUUUGGAGAAGCUGGAGAAAUGGAGCCCACUCCAGGAUCUGAGACUGAUGAGGUCACAGGGAUGGAGGCUGAAGAGGUUGGCAACAGAGGAUUGAGCAUCA
B15: 112904347_112904467_7746_CDS_ENSMUSG00000036862_ENSMUST00000078482|mouse|control|control (ssRNA)
RNA: GGGAGUUCUACAGUCCGACGAUCUGUGGCCUCCAGGGUGAGCAGGGUGGAACCAGGGGGCAAAUCUUCAGACACAGCAACACGGUAGUGUGGCAAUGUGAAGCUUGGGGCAUGGUCAUUCUGGUCCUUCAGCUGCACAUGCACCAACAGAGGAUUGAGCAUCA
B16: chrX:40988281:40988282:+_ENSG00000124486_ENST00000378308|hu_mus|FALSE|FALSE (ssRNA)
RNA: GGGAGUUCUACAGUCCGACGAUCUUCAAUCUGUGGAGGAGCAUCACCUUGACCUUGCUCAUCAGGAGGAGUUGCAGGGGAAUUUUCAUUGGACGAAUCAGGCGAUGAAGUCUGAUUCUGUUGGAGGGGGGGCUGAGACUGUCCCAACAGAGGAUUGAGCAUCA
B17: chr6:17872010:17872011:+_ENSMUSG00000029534_ENSMUST00000127322|mus_mus|motif|central (ssRNA)
RNA: GGGAGUUCUACAGUCCGACGAUCUCACUGUCUCCUCUCUUCAGGAUGUGUUCUGGUGGGAGGAUUAAGCUUUUCAUUUCGGGUAGAUAUUUUGGCACGUGUGGAUUAAAUUCCACAGCUCUGUGGAUGGCUUCUACUGCAUUCCAACAGAGGAUUGAGCAUCA
B18: chr9:37441256:37441257:-_ENSG00000168795_ENST00000307750|hu_hu|FALSE|FALSE (ssRNA)
RNA: GGGAGUUCUACAGUCCGACGAUCAGGCCCAGCCUCUGGACUCAACAAAUAGGGGGCCUCACUCUCCAGCCUGCAGUCACUAGUGGUGUUUGGAAUAUUAUCAUCAUUGUUCUGAUUUGCAGUAAAGUUAUUUCCUCUGCUCUUCAACAGAGGAUUGAGCAUCA
B19: 80013064_80013876_841_CDS_ENSG00000169727_ENST00000578552|human|control|control (ssRNA)
RNA: GGGAGUUCUACAGUCCGACGAUCCUCAGGGAAGUCACAGUGAUCAAAGGAAGCCAGCAGGAGGCACUUGGCAGCCUGCUUGUACUUCCUGGCGGCCAGCUCUGCCAAGCCUGCGGCACACUUGAGCUUGGUGAGGAUGGCCUGCAACAGAGGAUUGAGCAUCA
B20: chrX:40988281:40988282:+_ENSG00000124486_ENST00000378308|hu_hu|FALSE|FALSE (ssRNA)
RNA: B16 RNA with U29G, A36U, A39G, A63U, A66G, A75C, C93A
B21: 5790880_5791000_6181_CDS_ENSG00000108021_ENST00000328090|human|control|control (ssRNA)
RNA: GGGAGUUCUACAGUCCGACGAUCGAAGUUCAACGACGACUCAUAGCCAUCUGUGGGAACAUCUUUUUUCCUGGUGUAACUACCUCUUAAAGUAUAAGAAUCCUCCAAAUCCAGUCUGGGAUUUCUACAAUCACCAAGCAGGUCCAACAGAGGAUUGAGCAUCA
B22: chr12:133780691:133780692:+_ENSG00000090612_ENST00000541009|hu_hu|motif|central (ssRNA)
RNA: GGGAGUUCUACAGUCCGACGAUCUCAUAUGGUUUUUCACCUGAAUGAGUUCUCAUGUGUAUAAUUAGGUAUGACUUGCUGCGGAAAGCUUUCCCACAUUCACUGCACCCAUAAGGCUUUUCCCCUGCAUGAGUUCGCUGAUGUCAACAGAGGAUUGAGCAUCA

What follows are binders tested against T1, UNK ZnF1-3 (assay: nsRBNS (natural sequence RNA bind-n-seq); RBNS binding buffer (assumed for nsRBNS): 25 mM Tris pH 7.5, 150 mM KCl, 3 mM MgCl2, 0.01% Triton X-100, 500 ug/ml BSA, 20 U/ml SUPERase-In, 4 C; UNK is unkempt and MSI1 is Musashi-1; names of the RNAs are library labels; protein concentration not given here; high values mean tight binding).
B1 was tested, and the binding signal was 0.736 enrichment R.
B2 showed a binding signal of 0.897 enrichment R.
B3 was tested, and the binding signal was 0.809 enrichment R.
In the case of B4, the binding signal is reported as 4.72 enrichment R.
B5 showed a binding signal of 3.96 enrichment R.
Binder B6 has a binding signal of 0.824 enrichment R.
B7 was tested, and the binding signal was 2.2 enrichment R.
Binder B8 has a binding signal of 3.16 enrichment R.
B9 showed a binding signal of 5.01 enrichment R.
B10 showed a binding signal of 1.49 enrichment R.
With B11 the binding signal was 1.13 enrichment R.
Work on B12 yielded a binding signal of 0.852 enrichment R.
With B13 the binding signal was 5.1 enrichment R.
For B14, the binding signal was 2.03 enrichment R.
In the case of B15, the binding signal is reported as 1.43 enrichment R.
Binder B16 has a binding signal of 1.31 enrichment R.
B17 gave a binding signal of 0.937 enrichment R.
B18 gave a binding signal of 0.924 enrichment R.
With B19 the binding signal was 0.285 enrichment R.
B20 showed a binding signal of 1.24 enrichment R.
B21 gave a binding signal of 1.18 enrichment R.
Work on B22 yielded a binding signal of 0.705 enrichment R.
